The text below walks through data of PubChem BioAssay (NCI).

About 83,000 compounds went through this panel and 20% of them were active in at least one assay; those are over-represented in the sample as a whole.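 48-hour exposure, single concentration, 96-well plates; percent growth endpoint where 0 means no net growth. Active: below 10.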 A number with no mark means an inactive call. Activity calls are given as the source filed them.

Holding throughout (experiment): NCI-60 one-dose screen, 48 h (100 = growth as untreated, 0 = no growth, -100 = all killed)
What all share (settings): 10 µM

For test [1], the system named is NCI-H23 lung.
Test [2] concerns NCI-H226 lung.
Test [3] deals with HOP-62 NSCLC.
Test [4] concerns HOP-92 NSCLC.
The subject of test [5] is NCI-H522 lung.
Test [6] has as its system A549/ATCC NSCLC.
Test [7] has as its system 786-0 renal.
Test [8] deals with COLO 205 colon.
The subject of test [9] is NCI-H460 lung.

In the case of `CC(=O)Nc1ccc(S(=O)(=O)c2ccnc3cc(Cl)ccc23)cc1`, the growth in test [1] was 68.2%; in test [2], 78.1%; in [3], 99.1%; in [4], 99.8%; in test [5] it was 28.1%; in [6], 85.3%. Moreover, the growth was 125% in test [7] and 95.3% in test [8].

For `O=C1OC(C(Cl)(Cl)Cl)OC1C(Cl)(Cl)Cl` (stereo not given), the growth was 102% in test [1]; 110% in [2]; 108% in test [9]; 105% in test [4]; 96.4% in test [5]; 95.6% in test [6]. Besides, the figures for the growth in test [7] and in test [8] were 114% and 107%, respectively.

Consider `C/C(=C/CCC(C)[C@@H]1CC[C@]2(C)C3=C(CC[C@@]12C)[C@@]1(C)CCC(=O)C(C)(C)[C@@H]1CC3)C(=O)O` (stereo not given in full), for which the growth in test [1] is -78.3% (active); in [2] it was -47.3% (active); in test [9] it was -80.7% (active); in [4], -93.3% (active); in [5] it was -69% (active); in test [6] it was -56.2% (active). Moreover, the figures for the growth in test [7] and in [8] were -92% (active) and -91% (active), respectively.

As to `COc1ccc(NC(=O)C2CC3C=CC2C3)c([N+](=O)[O-])c1` (stereo not given), the growth is 96% in [1]; 96.1% in test [2]; 107% in test [9]; 81.9% in test [4]; 94.9% in test [5]; 93.8% in [6]. Besides, the growth in test [7] was 123%; in test [8] it was 115%.

In the case of `COC(=O)CC[C@@H](C)[C@H]1CC[C@H]2[C@@H]3CC[C@@H]4C[C@H](O)CC[C@]4(C)[C@H]3C[C@H](O)[C@]12C`, the growth in test [1] is 116%; in [2] it was 102%; in test [3] it was 109%; in test [9] it was 110%; in [6], 102%; in test [7] it was 107%. Also, the growth in test [8] is 101%.

Consider `CCOC(=O)N/N=C/c1ccc(OC)c(OC)c1`, for which the growth in test [1] is 113%; in test [2], 97.9%; in test [3] it was 112%; in [9], 102%; in test [6] it was 102%; in [7], 104%. In test [8], the growth was 117%.

With `O[C@@H]1CO[C@H]2[C@@H]1OC[C@@H]2O`, the growth in test [1] was 109%; in [2] it was 109%; in test [3] it was 107%; in [4], 108%; in test [5], 111%; in test [6] it was 96.9%. The values for the growth in test [7] and in [8] were 109% and 119%, respectively.

Turning to `CC(C)(C)OC(=O)N1CCc2c(sc3ncnc(N/N=C/c4ccccc4Br)c23)C1`, the growth in test [1] was 74%; in test [2] it was 78%; in [9] it was 49.2%; in test [4], 80.8%; in test [5], 68.2%; in test [6], 68.1%. For the same molecule, the results for the growth in test [7] and in test [8] were 69.2% and 27.6%, respectively.

As for `CC[C@@H](C(=O)[C@@H](C)[C@@H](O)[C@H](C)[C@@H]1O[C@@H]([C@@H](CC)C(=O)O)CC[C@@H]1C)C1O[C@]2(C=CC(=O)[C@]3(CC[C@@](C)([C@H]4CC[C@](O)(CC)[C@H](C)O4)O3)O2)[C@H](C)C[C@@H]1C` (stereo not given in full), the growth in test [1] is 30.5%; in test [2], 28.3%; in [9] it was 23.8%; in test [4], 73.5%; in test [5], 24.6%; in [6], 28.3%. Moreover, the growth was 24.7% in [7] and 10.1% in test [8].

Consider `CC(C)(C)OC(=O)CC(S(=O)(=O)c1ccccc1)S(=O)(=O)c1ccccc1`, for which the growth in test [1] was 102%; in test [2], 94.5%; in test [3], 103%; in test [4] it was 122%; in [5], -36.4% (active); in test [6] it was 112%. In addition, the growth is 105% in test [7] and -98.1% (active) in test [8].

Take `C=CCn1c(SCC(=O)Nc2ccc(C(=O)/C=C/c3ccc(OC)cc3)cc2)nnc1-c1ccc(OC)c(OC)c1`: the growth was 89.3% in [1]; 82.7% in test [2]; 91.7% in test [9]; 83.2% in test [4]; 65.6% in [5]; 85.8% in test [6]. In addition, the growth in test [7] was 79.9%.

In the case of `O=C(Nc1ccc(OS(=O)(=O)c2ccccc2)cc1)C1CCCCC1`, the growth in test [1] is 88%; in test [2], 87%; in test [9] it was 99.8%; in test [4], 98.5%; in [5], 75.4%; in test [6] it was 90.5%. Besides, the growth in test [7] was 89.9%; in test [8], 97%.

`COC(=O)c1c[nH]c2cc(OC(C)C)c(OC(C)C)cc2c1=O`: the growth in test [1] was 97.6%; in [2], 92.9%; in test [3], 37.9%; in test [4] it was 80.5%; in test [5], 94.3%; in test [6], 61.8%. For the same molecule, the growth in test [7] is 110%; in test [8] it was 108%.

Regarding `Cc1cc(=O)n2nnc3cc(Cl)c(Cl)cc3n12`, the growth in test [1] is 95.6%; in test [2], 112%; in test [9] it was 113%; in [4], 101%; in [5], 53.9%; in [6], 104%. Also, the growth in test [7] is 108%; in test [8], -63.7% (active).

As to `CCCN(CCC)C(=O)[C@H](CC)[C@@H]1CC[C@@H](C)[C@@H]([C@H](C)[C@@H](O)[C@@H](C)C(=O)[C@H](CC)C2O[C@]3(C=C[C@@H](O)[C@]4(CC[C@@](C)([C@H]5CC[C@](O)(CC)[C@H](C)O5)O4)O3)[C@H](C)C[C@@H]2C)O1` (stereo not given in full), the growth in [1] was -9.41% (active); in test [2], -2.4% (active); in test [9] it was 1.15% (active); in test [4] it was -21.1% (active); in [5] it was -11.1% (active); in [6], 16.6%. For the same molecule, the growth is 15.8% in [7] and -64.2% (active) in [8].

`Nc1nc(Cn2c(-c3nonc3N)nc3ccccc32)nc(N2CCCCC2)n1`: the growth is 90.5% in test [1]; 94.4% in [2]; 99.4% in test [9]; 82.3% in test [4]; 71.7% in test [5]; 93.1% in [6]. Moreover, the growth in test [7] was 92%; in test [8], 94.4%.
